Experiment [1] addresses Thyrotropin-releasing hormone receptor (Homo sapiens) (UniProt P34981). Briefly: qHTS assay to identify small molecule agonists of the thyrotropin-releasing hormone receptor (TRHR) signaling pathway (AID 1346891; calls by dose curve;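 note: HEK293 cells expressing TRHR with calcium dye readout; series mostly up to about 58 µM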). The method, boiled down: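 In 1536-format, 1500 TRHR-Hek293 cells per well grew 18 h, took up calcium dye for 2 h at 37 °C, received compound, and were read kinetically; 15-point titrations, triplicates.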

Experiment [2] is described as follows: Human pregnane X receptor (PXR) small molecule agonists, qHTS cell viability counter screen (AID 1346977). Note: nearly all actives have a fitted effect of over 50% in size. In a few lines:
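Readout is CellTiter-Fluor fluorescence from PXR-Luc HepG2 cells. Plated cells rested 5hr, then were treated with compounds for 24hr at 37C and 5% CO2, with reagent present during the last hour.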
(Quantitative high-throughput screening tests each substance at several concentrations.)

Experiment [3] can be described thus: Caspase-3/7 induction in HepG2 cells by small molecules, qHTS assay (AID 1346978). Note: nearly all actives have a fitted effect of over 15% in size. In a few lines:
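Wild-type HepG2 cells (2,000/well) were settled 5 h at 37 C, 5% CO2, then exposed to compounds in DMSO for 17 h. Caspase-3/7 activity was read by luminescence 30 min after adding Caspase-Glo 3/7 reagent at room temperature.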

The nature of experiment [4]: Caspase-3/7 induction in CHO-K1 cells by small molecules, qHTS assay (AID 1346980). Note: nearly all actives have a fitted effect of over 15% in size. The method, boiled down:
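Wild-type cells were seeded at 1,500 per well and settled 5 hr at 37 C, 5% CO2, then exposed to DMSO-dissolved compounds for 17 hr. Caspase-Glo 3/7 reagent was added, and luminescence was read after 30min at room temperature.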

Experiment [5] in a line: Caspase-3/7 induction in HepG2 cells by small molecules, qHTS cell viability counter screen (AID 1346981). Note: series mostly up to about 92 µM; nearly all actives have a fitted effect of over 30% in size. The method, boiled down: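 Counter screen for cytotoxicity: HepG2 exposed 16 hr to compounds, then CellTiter-Fluor viability signal (fluorescence, 1 hr reagent incubation).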
The target in experiment [6] is Nuclear receptor subfamily 1 group I member 2 (Homo sapiens) (UniProt O75469). Description: Human pregnane X receptor (PXR) small molecule agonists, qHTS assay (AID 1346982). Note: nearly all actives have a fitted effect of over 35% in size. Note: potency is the fitted concentration of half-maximal effect. The method, boiled down:
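Luminescence (ONE-Glo, 30 min RT) after 24 hr compound exposure of PXR-Luc HepG2 cells; cells rested 5 hr post-plating in 5% charcoal-stripped FBS medium.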

The target of experiment [7] is Acetylcholinesterase (Homo sapiens) (UniProt P22303). Briefly: Acetylcholinesterase (AChE) small molecule antagonists: colormetric cell-based qHTS assay (AID 1347395; calls by dose curve; note: nearly all actives have a fitted effect of over 30% in size; note: potency is the fitted concentration of half-maximal effect). In a few lines: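 Neuroblastoma line SH-SY5Y supplied the enzyme; cells were preincubated with compound for 30 min at 37 C and 5% CO2. Acetylthiocholine with DTNB was then added for 90 min at 37 C, and thiocholine was measured by colour.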
Chain of Acetylcholinesterase (Homo sapiens) (P22303 whole entry, looked up): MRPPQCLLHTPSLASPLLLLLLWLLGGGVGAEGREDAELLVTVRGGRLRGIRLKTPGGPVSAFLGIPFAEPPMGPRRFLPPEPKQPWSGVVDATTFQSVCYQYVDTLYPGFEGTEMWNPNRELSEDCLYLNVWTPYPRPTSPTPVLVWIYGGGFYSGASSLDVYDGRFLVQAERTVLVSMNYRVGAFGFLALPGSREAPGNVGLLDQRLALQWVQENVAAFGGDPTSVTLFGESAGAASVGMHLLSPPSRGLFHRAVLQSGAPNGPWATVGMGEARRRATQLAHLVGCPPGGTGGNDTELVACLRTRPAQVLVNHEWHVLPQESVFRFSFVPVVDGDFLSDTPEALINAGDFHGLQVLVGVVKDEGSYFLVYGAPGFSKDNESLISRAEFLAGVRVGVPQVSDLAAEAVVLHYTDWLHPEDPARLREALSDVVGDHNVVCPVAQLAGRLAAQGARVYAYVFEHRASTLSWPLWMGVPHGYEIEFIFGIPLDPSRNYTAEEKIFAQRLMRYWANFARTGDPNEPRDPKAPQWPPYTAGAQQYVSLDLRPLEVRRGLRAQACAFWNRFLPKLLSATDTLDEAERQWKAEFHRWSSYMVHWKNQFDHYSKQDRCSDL

For experiment [8] the target is unchanged. Description: Acetylcholinesterase (AChE) small molecule antagonists: enzyme-based qHTS assay (AID 1347397; calls by dose curve; note: nearly all actives have a fitted effect of over 55% in size; note: potency is the fitted concentration of half-maximal effect). As to conditions: Potency: AChE enzyme activity inhibition; outcome: AChE enzyme activity inhibition. In a few lines:
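Human recombinant acetylcholinesterase; substrate acetylthiocholine; thiocholine quantified with DTNB (colorimetric). Compound preincubation 30 min RT; reaction 10 min RT.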

Experiment [9] shares this target. Briefly: Acetylcholinesterase (AChE) small molecule antagonists: fluorescence cell-based qHTS assay (AID 1347398; calls by dose curve; note: nearly all actives have a fitted effect of over 50% in size; note: potency is the fitted concentration of half-maximal effect). As to conditions: Potency: AChE activity; outcome: AChE activity. In a few lines:
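Thiocholine generated from acetylthiocholine by SH-SY5Y cell AChE is detected with Thiolite Green (Ex/Em 490/520 nm) after 40 min at room temperature, following 30 min compound pretreatment at 37 C.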

Experiment [10] has the same target. Briefly: Acetylcholinesterase (AChE) small molecule antagonists: enzyme-based qHTS assay with human liver microsomes (AID 1347399; calls by dose curve; note: nearly all actives have a fitted effect of over 60% in size). The following applies: Potency: qHTS inhibition; outcome: qHTS inhibition. The method, boiled down: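 Recombinant human AChE (50 mU/mL in the enzyme mix) and human liver microsomes (0.25 mg/mL final) were preincubated with compound and NADPH (0.25 mg/mL final) for 30 min at 37 C. Acetylthiocholine/DTNB was then added; thiocholine was read colorimetrically after 10 min at room temperature.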

Experiment [11] concerns the target Cytochrome P450 2D6 (Homo sapiens) (UniProt P10635). Description: Cytochrome P450 Family 2 Subfamily D Member 6 (CYP2D6) small molecule antagonists: luciferase reporter qHTS assay (AID 1671196). Note: nearly all actives have a fitted effect of over 50% in size. Note: potency is the fitted concentration of half-maximal effect. The method, boiled down:
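Inhibition of CYP2D6 was gauged by loss of luminescence, since light produced tracks the luciferin generated from a proluciferin substrate. A 10 min room-temperature preincubation preceded 1 h NADPH-supported turnover.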

The target in experiment [12] is Cytochrome P450 2C19 (Homo sapiens) (UniProt P33261). Description: Cytochrome P450 Family 2 Subfamily C Member 19 (CYP2C19) small molecule antagonists: luciferase reporter qHTS assay (AID 1671197). Note: nearly all actives have a fitted effect of over 65% in size. Note: potency is the fitted concentration of half-maximal effect. In a few lines:
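Enzyme-substrate mix with proluciferin substrate (P450-Glo CYP2C19 system) preincubated with compounds 10 min at room temperature; NADPH regeneration solution added, 37C for 1 h; detection reagent stops reaction, luminescence read after 20 min. Ketoconazole positive control.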

Experiment [13] deals with Cytochrome P450 2C9 (Homo sapiens) (UniProt P11712). Briefly: Cytochrome P450 Family 2 Subfamily C Member 9 (CYP2C9) small molecule antagonists: luciferase reporter qHTS assay (AID 1671198). Note: nearly all actives have a fitted effect of over 50% in size. Note: potency is the fitted concentration of half-maximal effect. The method, boiled down: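 CYP2C9 activity was measured with a P450-Glo proluciferin substrate. Enzyme–substrate mix was held with compound for 10 min at room temperature, then NADPH regeneration solution was added for 1 h at 37C. Luciferin product was read as luminescence.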
Chain of Cytochrome P450 2C9 (Homo sapiens) (P11712 whole entry, looked up): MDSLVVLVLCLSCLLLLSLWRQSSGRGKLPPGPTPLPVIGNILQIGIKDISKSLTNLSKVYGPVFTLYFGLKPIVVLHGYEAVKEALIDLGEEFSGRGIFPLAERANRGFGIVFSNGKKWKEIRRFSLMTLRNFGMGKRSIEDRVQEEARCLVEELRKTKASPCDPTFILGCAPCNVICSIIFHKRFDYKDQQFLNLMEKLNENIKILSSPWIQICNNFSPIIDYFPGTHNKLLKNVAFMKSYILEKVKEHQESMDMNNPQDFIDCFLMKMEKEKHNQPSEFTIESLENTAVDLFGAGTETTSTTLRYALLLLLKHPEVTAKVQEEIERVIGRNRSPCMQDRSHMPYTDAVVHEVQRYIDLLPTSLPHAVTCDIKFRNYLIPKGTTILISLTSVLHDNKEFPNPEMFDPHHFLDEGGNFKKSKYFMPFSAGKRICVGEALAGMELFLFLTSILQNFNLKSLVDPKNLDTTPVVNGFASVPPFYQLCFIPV

The target in experiment [14] is Cytochrome P450 1A2 (Homo sapiens) (UniProt P05177). Briefly: Cytochrome P450 Family 1 Subfamily A Member 2 (CYP1A2) small molecule antagonists: luciferase reporter qHTS assay (AID 1671199). Note: nearly all actives have a fitted effect of over 50% in size. Note: potency is the fitted concentration of half-maximal effect. The method, boiled down:
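Signal from luciferin formed by CYP1A2 from a proluciferin substrate is read as luminescence, expressed in relative luminescence units. Compounds sit with enzyme 10 min, NADPH-driven reaction runs 1 h, all at room temperature.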
A general note: In a reporter assay the amount or activity of a reporter protein is the signal.

Experiment [15] has as its target Voltage-gated inwardly rectifying potassium channel KCNH2 (Homo sapiens) (UniProt Q12809). Briefly: Human Ether-a-go-go-Related Gene (hERG) channel small molecule antagonists: fluorescence cell-based qHTS assay (AID 1671200). In a few lines: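 Measured: Tl+ flux via fluorescence (480/540 nm) in hERG-expressing U2OS cells after 1 h dye loading at room temperature.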
(hERG is a cardiac potassium channel; its block is linked to QT prolongation.)

Experiment [16] has as its target Cytochrome P450 3A4 (Homo sapiens) (UniProt P08684). Description: Cytochrome P450 Family 3 Subfamily A Member 4 (CYP3A4) small molecule antagonists: luciferase reporter qHTS assay (AID 1671201). Note: nearly all actives have a fitted effect of over 50% in size. Note: potency is the fitted concentration of half-maximal effect. The method, boiled down:
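Setup: enzyme-substrate mix, compound pin transfer, 10 min RT. Reaction: NADPH regeneration solution, 1 h RT. Readout: detection reagent stops turnover, luminescence measured after 20 min, expressed in relative luminescence units.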

Experiment [17] in a line: Caspase-3/7 induction in CHO-K1 cells by small molecules, qHTS cell viability counter screen (AID 1346979). Note: nearly all actives have a fitted effect of over 35% in size. In a few lines:
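To flag cytotoxic compounds, treated CHO-K1 wild-type cells were given CellTiter-Fluor at 16hr and read fluorescently after 1hr at 37C; the caspase-3/7 luminescence was measured in these same wells.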

A number with no mark means an inactive call. Results filed as inconclusive are left out. Calls of active or inactive are those of the source. Unless noted, calls come from the whole dose curve; as a rule, active = well fitted curve in the direction sought with a large enough effect in the repeat runs; inconclusive = weak or mixed curves; inactive = no such curve, though single readings can be large; an effect the other way counts as inactive or inconclusive.

Chain of Cytochrome P450 2D6 (Homo sapiens) (P10635 whole entry, looked up): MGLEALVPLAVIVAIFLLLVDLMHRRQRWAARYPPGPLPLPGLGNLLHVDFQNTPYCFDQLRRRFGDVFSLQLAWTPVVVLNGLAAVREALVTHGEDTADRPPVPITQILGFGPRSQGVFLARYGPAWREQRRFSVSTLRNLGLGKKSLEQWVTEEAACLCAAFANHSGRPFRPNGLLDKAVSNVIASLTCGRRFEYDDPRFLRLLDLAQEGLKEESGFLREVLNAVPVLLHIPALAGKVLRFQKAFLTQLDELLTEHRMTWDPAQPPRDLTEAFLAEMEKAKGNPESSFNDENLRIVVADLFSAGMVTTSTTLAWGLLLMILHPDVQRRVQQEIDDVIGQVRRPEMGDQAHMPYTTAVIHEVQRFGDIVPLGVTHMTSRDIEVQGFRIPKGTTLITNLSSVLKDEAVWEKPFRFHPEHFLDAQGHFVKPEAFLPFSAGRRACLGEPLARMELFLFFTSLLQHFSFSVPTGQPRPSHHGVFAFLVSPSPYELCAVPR
Chain of Nuclear receptor subfamily 1 group I member 2 (Homo sapiens) (O75469 whole entry, looked up): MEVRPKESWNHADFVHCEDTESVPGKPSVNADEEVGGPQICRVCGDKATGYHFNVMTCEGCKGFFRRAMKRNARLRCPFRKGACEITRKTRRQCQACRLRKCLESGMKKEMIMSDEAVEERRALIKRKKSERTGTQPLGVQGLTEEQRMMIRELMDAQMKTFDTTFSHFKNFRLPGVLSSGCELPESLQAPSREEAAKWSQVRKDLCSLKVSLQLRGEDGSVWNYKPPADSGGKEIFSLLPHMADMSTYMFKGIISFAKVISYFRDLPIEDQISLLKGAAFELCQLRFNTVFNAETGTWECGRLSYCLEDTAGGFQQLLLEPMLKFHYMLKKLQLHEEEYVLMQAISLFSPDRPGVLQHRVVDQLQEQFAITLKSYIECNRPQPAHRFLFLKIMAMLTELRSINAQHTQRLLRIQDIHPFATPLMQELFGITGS
Chain of Voltage-gated inwardly rectifying potassium channel KCNH2 (Homo sapiens) (Q12809 whole entry, looked up): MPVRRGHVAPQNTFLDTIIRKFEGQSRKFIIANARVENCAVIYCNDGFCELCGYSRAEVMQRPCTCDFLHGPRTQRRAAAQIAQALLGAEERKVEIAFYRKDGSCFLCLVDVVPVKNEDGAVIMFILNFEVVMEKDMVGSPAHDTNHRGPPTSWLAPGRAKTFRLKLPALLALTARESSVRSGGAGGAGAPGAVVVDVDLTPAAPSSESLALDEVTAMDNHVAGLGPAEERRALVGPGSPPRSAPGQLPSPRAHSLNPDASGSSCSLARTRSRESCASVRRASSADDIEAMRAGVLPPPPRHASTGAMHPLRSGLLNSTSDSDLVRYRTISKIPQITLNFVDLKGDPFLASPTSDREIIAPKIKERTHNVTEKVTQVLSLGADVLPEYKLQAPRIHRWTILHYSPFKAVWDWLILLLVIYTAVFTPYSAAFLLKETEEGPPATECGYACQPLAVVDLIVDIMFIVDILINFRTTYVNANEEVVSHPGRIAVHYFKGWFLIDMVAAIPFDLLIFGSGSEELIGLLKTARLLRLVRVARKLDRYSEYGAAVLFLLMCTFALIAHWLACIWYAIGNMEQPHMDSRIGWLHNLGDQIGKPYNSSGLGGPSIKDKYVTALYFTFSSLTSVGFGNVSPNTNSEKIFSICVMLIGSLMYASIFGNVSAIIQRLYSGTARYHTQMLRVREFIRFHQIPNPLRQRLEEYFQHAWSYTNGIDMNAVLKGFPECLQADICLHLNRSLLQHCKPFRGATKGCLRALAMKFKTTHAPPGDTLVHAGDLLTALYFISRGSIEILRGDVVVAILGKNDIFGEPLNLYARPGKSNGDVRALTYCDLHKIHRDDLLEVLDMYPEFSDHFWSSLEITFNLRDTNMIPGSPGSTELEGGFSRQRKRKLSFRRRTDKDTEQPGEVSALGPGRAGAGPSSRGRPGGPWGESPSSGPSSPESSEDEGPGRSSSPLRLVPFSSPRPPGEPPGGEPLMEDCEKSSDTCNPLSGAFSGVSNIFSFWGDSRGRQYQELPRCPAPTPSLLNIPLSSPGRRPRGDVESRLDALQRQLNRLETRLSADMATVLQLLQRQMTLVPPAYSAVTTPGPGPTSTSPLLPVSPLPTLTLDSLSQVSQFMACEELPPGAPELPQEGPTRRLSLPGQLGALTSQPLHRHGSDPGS
Chain of Thyrotropin-releasing hormone receptor (Homo sapiens) (P34981 whole entry, looked up): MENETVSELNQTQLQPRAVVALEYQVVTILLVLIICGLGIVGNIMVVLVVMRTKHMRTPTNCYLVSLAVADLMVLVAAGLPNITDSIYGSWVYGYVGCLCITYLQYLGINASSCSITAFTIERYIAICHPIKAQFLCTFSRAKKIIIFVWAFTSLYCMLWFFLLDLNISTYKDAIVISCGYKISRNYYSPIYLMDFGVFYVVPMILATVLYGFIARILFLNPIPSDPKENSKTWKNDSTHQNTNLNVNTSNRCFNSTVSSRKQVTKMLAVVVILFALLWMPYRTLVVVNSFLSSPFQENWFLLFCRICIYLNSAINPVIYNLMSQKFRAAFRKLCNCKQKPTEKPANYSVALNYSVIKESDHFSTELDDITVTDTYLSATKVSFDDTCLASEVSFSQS
Chain of Cytochrome P450 1A2 (Homo sapiens) (P05177 whole entry, looked up): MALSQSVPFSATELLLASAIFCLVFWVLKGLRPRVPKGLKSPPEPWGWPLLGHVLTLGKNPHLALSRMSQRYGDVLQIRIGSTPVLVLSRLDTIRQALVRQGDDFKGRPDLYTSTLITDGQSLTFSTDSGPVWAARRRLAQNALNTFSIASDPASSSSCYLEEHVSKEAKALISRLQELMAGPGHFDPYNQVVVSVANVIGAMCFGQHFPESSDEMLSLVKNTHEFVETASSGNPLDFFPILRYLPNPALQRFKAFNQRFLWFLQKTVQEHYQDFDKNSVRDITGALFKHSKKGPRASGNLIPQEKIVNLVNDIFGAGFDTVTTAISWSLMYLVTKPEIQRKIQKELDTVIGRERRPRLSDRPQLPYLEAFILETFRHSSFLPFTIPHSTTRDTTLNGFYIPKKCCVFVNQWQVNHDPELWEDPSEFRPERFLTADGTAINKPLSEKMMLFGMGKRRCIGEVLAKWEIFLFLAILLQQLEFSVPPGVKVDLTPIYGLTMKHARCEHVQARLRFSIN
Chain of Cytochrome P450 2C19 (Homo sapiens) (P33261 whole entry, looked up): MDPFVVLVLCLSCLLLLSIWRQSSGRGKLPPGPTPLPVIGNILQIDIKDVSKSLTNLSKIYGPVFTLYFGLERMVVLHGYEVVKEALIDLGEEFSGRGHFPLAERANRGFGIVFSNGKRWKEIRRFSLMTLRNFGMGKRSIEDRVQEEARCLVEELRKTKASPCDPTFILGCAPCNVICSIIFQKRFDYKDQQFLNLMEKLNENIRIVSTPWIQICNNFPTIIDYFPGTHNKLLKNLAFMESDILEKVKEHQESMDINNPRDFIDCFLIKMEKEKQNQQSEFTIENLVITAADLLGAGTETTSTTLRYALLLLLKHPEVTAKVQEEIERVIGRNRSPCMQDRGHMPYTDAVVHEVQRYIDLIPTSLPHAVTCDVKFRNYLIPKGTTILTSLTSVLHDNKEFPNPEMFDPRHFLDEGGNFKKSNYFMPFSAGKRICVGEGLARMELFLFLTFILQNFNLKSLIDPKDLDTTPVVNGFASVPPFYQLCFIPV

Turning to `C=CC=O`, the compound was classed as inactive in experiment [1], in experiment [3] and in [4]. Further, the Potency result in [2], in experiment [5], in [6], in experiment [7], in [8] and in [9] was “inactive” each time. Further, the Potency result in [10], in experiment [11], in experiment [12], in experiment [13], in experiment [14] and in experiment [15] was “inactive” throughout. Further, the Potency result in experiment [16] is “inactive”.
Consider `COc1cc(CC(C)N)cc(OC)c1OC` (configuration not stated), for which the outcome in [1], in [3] and in experiment [4] was inactive. Also, the Potency entry in [2], in [5], in experiment [6], in experiment [7], in experiment [8] and in [9] was “inactive” in each case. Also, the Potency result in experiment [10], in experiment [12], in experiment [13], in [15] and in experiment [16] was “inactive” in each case. Further, in experiment [14], the Potency is 43.2 µM (active).
For `N#CN=C1SCCN1Cc1ccc(Cl)nc1`, the compound was called inactive in [1], in experiment [3] and in experiment [4]. Also, the Potency entry in experiment [2], in experiment [5], in experiment [8], in [9], in experiment [10] and in [12] was “inactive” in each case. The Potency entry in [15] and in experiment [16] was “inactive” in each case. Also, the Potency in [7] is 35.6 µM (active); in experiment [11], 39.9 µM (active).
In the case of `COP(=O)(OC)O/C(C)=C/C(=O)N(C)C`, the compound was called inactive in [1], in [3] and in experiment [4]. Further, the Potency result in experiment [2], in [5], in experiment [6], in experiment [10], in experiment [11] and in [12] was “inactive” in each case. The Potency entry in experiment [15] and in [16] was “inactive” each time. For the same compound, the Potency was 40.2 µM (active) in experiment [7], 63.7 µM (active) in [8] and 14.3 µM (active) in experiment [9].
On to `CON(C)C(=O)Nc1ccc(Br)c(Cl)c1`, for which the compound was called inactive in [1], in experiment [3] and in [4]. The Potency entry in [2], in experiment [5], in experiment [7], in [8], in [9] and in [10] was “inactive” in each case. Moreover, the Potency entry in [11] and in experiment [15] was “inactive” throughout. Moreover, the Potency was 27.3 µM (active) in [6], 28.3 µM (active) in experiment [12], 63.3 µM (active) in experiment [13] and 1.78 µM (active) in [14].
`O=[N+]([O-])CCO`: the result in [1], in experiment [3] and in experiment [4] was inactive. For the same compound, the Potency entry in experiment [2], in [5], in experiment [6], in experiment [7], in experiment [8] and in experiment [9] was “inactive” each time. Moreover, the Potency entry in experiment [10], in [11], in experiment [12], in experiment [13], in experiment [14] and in experiment [15] was “inactive” each time. Also, in experiment [16], the Potency result is “inactive”.
For `NC1(c2ccccc2)CCCCC1`, the call in experiment [3] was inactive.
Take `CC[C@H](N)c1ccccc1`: the Potency result in experiment [2], in experiment [17], in [5], in experiment [8], in [9] and in experiment [10] was “inactive” in each case. Besides, the Potency entry in [15] is “inactive”. Besides, the call in [3] and in experiment [4] was inactive. The Potency is 35.6 µM (active) in experiment [11], 63.3 µM (active) in experiment [12] and 31.7 µM (active) in [16].

These data come from PubChem BioAssay (Tox21).
